From PubChem BioAssay (NCATS)
Results filed as inconclusive are left out. A call without a number means that no potency is given here. Unmarked numbers belong to inactive results. Active and inactive are the calls of the source. The call rests on the fitted dose curve; in most records, active means well fitted inhibition curve with a large enough effect; inconclusive means small, poorly fitted or top-dose-only effect; inactive means no such curve, though single readings can be large or run the other way.

Assays:
[1] = test system: Zika virus NS2B-NS3 protease (unlinked complex); assay: Primary screen GU Rhodamine qHTS for Zika virus inhibitors: Unlinked NS2B-NS3 protease assay (AID 1347159); further: nearly all actives have a fitted effect of over 60% in size
Procedure, shortened: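 A qHTS format was used, with compound concentrations ranging up to 114 microM. Each compound was preincubated with 25 nM NS2B-NS3 protease, and the substrate was then added at 1.5 microM. Curves were fitted with a 4-parameter Hill model.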

[2] = test system: Zika virus NS2B-NS3 protease (linked construct); assay: Primary screen NINDS Rhodamine qHTS for Zika virus inhibitors (AID 1347160); further: nearly all actives have a fitted effect of over 55% in size
Procedure, shortened: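 Kinetic fluorescence (Ex 480 nm, Em 540 nm) over 15 min with 1.5 microM Rhodamine110 peptide and 25 nM linked protease.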

For `COc1cc(C(=O)NC2CCN(C)CC2)ccc1Nc1ncc2c(n1)N(C1CCCC1)CC(F)(F)C(=O)N2C`, the Potency [1] was “inactive” and the Potency [2] was “inactive”.
With `C/C=C1\[C@H](O[C@@H]2O[C@H](CO)[C@@H](O)[C@H](O)[C@H]2O)OC=C(C(=O)OC)[C@H]1CC(=O)O` the Potency [1] was “inactive” and the Potency [2] was “inactive”.
With `COC(=O)C1=CO[C@@H](O[C@@H]2O[C@H](CO)[C@@H](O)[C@H](O)[C@H]2O)[C@@H]2C(COC(C)=O)=C[C@H](O)[C@H]12` the Potency [1] was “inactive” and the Potency [2] was “inactive”.
For `C[C@H]1Oc2cc(cnc2N)-c2c(nn(C)c2C#N)CN(C)C(=O)c2ccc(F)cc21`, the Potency [1] was “inactive” and the Potency [2] was “inactive”.
`COc1cc2c(cc1OC)-c1[nH]nc(Nc3cccc(F)c3)c1C2` was tested, and the Potency [1] was “inactive” and the Potency [2] was “inactive”.
With `C=CC1C(OC2OC(CO)C(O)C(O)C2O)OC=C(C(=O)OC)C1CC1CC(=O)CC(CCc2ccc(O)cc2)O1` (stereo not drawn) the Potency [1] was “inactive” and the Potency [2] was “inactive”.
For `CC1(C)CC2C(C1)C(C)(O)C13CC1(COC3=O)C2O` (stereo not drawn), the Potency [1] was “inactive” and the Potency [2] was “inactive”.
In the case of `CCC(C)C(=O)OC1CC(C)C=C2C=CC(C)C(CCC(O)CC(O)CC(=O)O)C21` (stereo not drawn), the Potency [1] is reported as “inactive” and the Potency [2] is reported as “inactive”.
`CC1=C(CCC(C)CC(=O)O)[C@@]2(C)CCCC(C)(C)C2CC1=O` (stereo partly drawn) was tested, and the Potency [1] was “inactive” and the Potency [2] was “inactive”.
In the case of `COCCOc1ccc(N2CCN(CCn3ncc4c3nc(N)n3nc(-c5ccco5)nc43)CC2)cc1`, the Potency [1] is reported as “inactive” and the Potency [2] is reported as “inactive”.
With `c1cc(Nc2cc(C3CC3)[nH]n2)nc(Nc2ccc3nc[nH]c3c2)n1` the Potency [1] was “inactive” and the Potency [2] was “inactive”.
With `CNC(=S)NS(=O)(=O)c1cc(CCNC(=O)c2cc(Cl)ccc2OC)ccc1OC` the Potency [1] was “inactive” and the Potency [2] was “inactive”.
`CC1=C(COC2OC(CO)C(O)C(O)C2O)C(C(CO)C(=O)O)CC1` (stereo not drawn) was tested, and the Potency [1] was “inactive” and the Potency [2] was “inactive”.
With `CC1(C)CC[C@]2(C(=O)O[C@@H]3O[C@H](CO)[C@@H](O)[C@H](O)[C@H]3O)CC[C@]3(C)C(=CCC4[C@@]5(C)C[C@@H](O)[C@H](O)[C@](C)(C(=O)O)C5CC[C@]43C)C2C1O` (stereo partly drawn) the Potency [1] was “inactive” and the Potency [2] was “inactive”.
In the case of `C/C=C1\[C@H](OC2OC(COC3OC(CO)C(O)C(O)C3O)C(O)C(O)C2O)OC=C(C(=O)OC)[C@H]1CC(=O)OCCc1ccc(O)cc1` (stereo partly drawn), the Potency [1] is reported as “inactive” and the Potency [2] is reported as “inactive”.
With `C=CC(=O)Nc1cc(Nc2ncc(Cl)c(-c3c[nH]c4ccccc34)n2)c(OC)cc1N(C)CCN(C)C` the Potency [1] was “inactive” and the Potency [2] was “inactive”.
For `CC1=C(C)C(=O)OC(C(C)C2CCC3C4CC=C5CC(OC6OC(COC7OC(CO)C(O)C(O)C7O)C(O)C(O)C6O)CC(O)C5(C)C4CCC23C)C1` (stereo not drawn), the Potency [1] was “inactive” and the Potency [2] was “inactive”.
In the case of `CN(C)c1nc(NC2CCC(NC(=O)c3ccc(F)c(F)c3)CC2)nc2ccccc12` (stereo not drawn), the Potency [1] is reported as “inactive” and the Potency [2] is reported as “inactive”.
For `COc1ccccc1NC(=O)OCC1CCN(C(=O)OC(C)(C)C)CC1`, the Potency [1] was “inactive” and the Potency [2] was “inactive”.
In the case of `CCCOc1ccc(-c2nc(OC)c3ccccc3n2)cc1`, the Potency [1] is reported as “inactive” and the Potency [2] is reported as “inactive”.
For `CC(=O)O[C@@H]1C[C@H](O)[C@@]23CO[C@H](O)[C@]1(C)C2C[C@@H](O)[C@]1(C)C3C(=O)[C@H](OC(C)=O)[C@@]2(C)[C@H](c3ccoc3)C[C@H]3O[C@]321` (stereo partly drawn), the Potency [1] was “inactive” and the Potency [2] was “inactive”.
With `CC1(C)CC[C@]2(CO[C@@H]3O[C@H](CO)[C@@H](O)[C@H](O)[C@H]3O)[C@@H](O)C[C@]3(C)C(=CCC4[C@@]5(C)CC[C@H](O[C@@H]6O[C@H](CO[C@@H]7O[C@H](CO[C@@H]8OC[C@@H](O)[C@H](O)[C@H]8O)[C@@H](O)[C@H](O)[C@H]7O)[C@@H](O)[C@H](O)[C@H]6O)C(C)(C)C5CC[C@]43C)[C@@H]2C1` (stereo partly drawn) the Potency [1] was “inactive” and the Potency [2] was “inactive”.
For `C=CC1(C)CC(OC(=O)/C(C)=C\COC(C)=O)C(C(=C)C(=O)O)C(O)C1C(=C)CO` (stereo not drawn), the Potency [1] was “inactive” and the Potency [2] was “inactive”.
`CC(Oc1ccc2[nH]nc(/C=C/c3cnn(CCO)c3)c2c1)c1c(Cl)cncc1Cl` (stereo not drawn) was tested, and the Potency [1] was “inactive” and the Potency [2] was “inactive”.
In the case of `COc1ccc(CCO[C@@H]2O[C@H](CO[C@@H]3OC[C@H](O)[C@H](O)[C@H]3O)[C@@H](O)[C@H](O)[C@H]2O)cc1`, the Potency [1] is reported as “inactive” and the Potency [2] is reported as “inactive”.
With `FC(F)(F)c1cc(-c2ncn(/C=C\c3nnco3)n2)cc(C(F)(F)F)c1` the Potency [1] was “inactive” and the Potency [2] was “inactive”.
With `O=C(NCC(O)CO)c1ccncc1Nc1ccc(I)cc1F` (stereo not drawn) the Potency [1] was “inactive” and the Potency [2] was “inactive”.
With `O=C(/C=C/c1cccc(S(=O)(=O)Nc2ccccc2)c1)NO` the Potency [1] was “inactive” and the Potency [2] was “inactive”.
For `C[C@@H]1CCC2C(C)(C)[C@H](O)CC[C@]2(C)[C@@]12Cc1c(O)cc3c(c1O2)CNC3=O` (stereo partly drawn), the Potency [1] was “inactive” and the Potency [2] was “inactive”.
With `O=C1CC2(CCCC2)[C@H](O)C(=O)N1CCCCN1CCN(c2ncccn2)CC1` the Potency [1] was “inactive” and the Potency [2] was “inactive”.
With `NC(=O)c1cccc2cn(-c3ccc(C4CCCNC4)cc3)nc12` (stereo not drawn) the Potency [1] was “inactive” and the Potency [2] was “inactive”.
In the case of `COC(=O)CC(O)C1OC(c2ccccc2)C(O)C1O` (stereo not drawn), the Potency [1] is reported as “inactive” and the Potency [2] is reported as “inactive”.
With `Cc1cc(NC(=O)Nc2ccc(F)c(F)c2)n(-c2ccccc2)n1` the Potency [1] was “inactive” and the Potency [2] was “inactive”.
For `CC(=O)NC[C@H]1CN(c2ccc(N3CCN(C(=O)CO)CC3)c(F)c2)C(=O)O1`, the Potency [1] was “inactive” and the Potency [2] was “inactive”.
For `Cc1cc(Cl)ccc1COc1ccnn1-c1cc(C(=O)O)ccn1`, the Potency [1] was “inactive” and the Potency [2] was “inactive”.
`C/C(=C\CC[C@@H](C)[C@H]1CC(O)[C@@]2(C)C3CC[C@H]4C(C)(C)[C@@H](OC5OCC(O)C(O)C5OC5OC(CO)C(O)C(O)C5O)CC[C@@]45C[C@@]35CC(O)[C@]12C)C(=O)O` (stereo partly drawn) was tested, and the Potency [1] was “inactive” and the Potency [2] was “inactive”.
Compound `COC1CC(OC2CCC3(C)C(=CCC4C3C(OC(C)=O)C(OC(=O)/C=C/c3ccccc3)C3(C)C(C(C)O)CCC43O)C2)OC(C)C1OC1CC(OC)C(OC2OC(C)C(OC3OC(CO)C(O)C(O)C3O)C(OC)C2O)C(C)O1` (stereo not drawn) has an activity change, negative = inhibition [1] of 0.295% [at 19.1 µM] and an activity change, negative = inhibition [2] of 23.5% [at 10.7 µM].
With `CC1OC(OC2C(CO)OC(OCC3OC(OC(=O)C45CCC(C)(C)CC4C4=CCC6C7(C)CCC(OC8OC(CO)C(O)C(OC9OC(CO)C(O)C(O)C9O)C8O)C(C)(C)C7CCC6(C)C4(C)CC5)C(O)C(O)C3O)C(O)C2O)C(O)C(O)C1OC1OC(CO)C(O)C(O)C1O` (stereo not drawn) the activity change, negative = inhibition [1] was 10.6% [at 19.1 µM] and the outcome [2] was “inactive [at 10.7 µM]”.
For `c1ccc(-c2csc(N3CCOCC3)n2)cc1`, the Potency [1] was “inactive” and the Potency [2] was “inactive”.
For `CCOC(=O)C(CCc1ccccc1)NC1CSC(c2cccs2)CN(CC(=O)O)C1=O` (stereo not drawn), the Potency [1] was “inactive” and the Potency [2] was “inactive”.
For `CNC(=O)c1cccc(-c2ccc3c(N4CCOC[C@@H]4C)nc(N4CCOC[C@@H]4C)nc3n2)c1`, the Potency [1] was “inactive” and the Potency [2] was “inactive”.
`CCOc1cc(C(=O)N2CCC(N3CCN(C)CC3)CC2)ccc1Nc1ncc2c(n1)N(C1CCCC1)c1ccccc1C(=O)N2C` was tested, and the Potency [1] was “inactive” and the Potency [2] was “inactive”.
In the case of `CC(=O)C12OC(C)(C)OC1CC1C3CCC4=CC(=O)C=CC4(C)C3(F)C(O)CC12C` (stereo not drawn), the Potency [1] is reported as “inactive” and the Potency [2] is reported as “inactive”.
In the case of `C[C@@]12C[C@]3(O)O[C@H](O1)[C@]1(COC(=O)c4ccccc4)[C@H]3C[C@@]12O[C@@H]1O[C@H](CO)[C@@H](O)[C@H](O)[C@H]1O`, the Potency [1] is reported as “inactive” and the Potency [2] is reported as “inactive”.
With `CC1(c2nc3c(C(N)=O)cccc3[nH]2)CCCN1` (stereo not drawn) the Potency [1] was “inactive” and the Potency [2] was “inactive”.
With `CC(Nc1ncnc2nc[nH]c12)c1cc2cccc(Cl)c2c(=O)n1-c1ccccc1` (stereo not drawn) the Potency [1] was “inactive” and the Potency [2] was “inactive”.
`C=CC(=O)Nc1cccc(CN2C(=O)N(c3c(Cl)c(OC)cc(OC)c3Cl)Cc3cnc(NCCCCN(CC)CC)nc32)c1` was tested, and the Potency [1] was “inactive” and the Potency [2] was “inactive”.
In the case of `CON(C)C(=O)[C@H](O)[C@H](Cc1ccccc1)NC(=O)c1cc2cc(Cl)ccc2[nH]1`, the Potency [1] is reported as “inactive” and the Potency [2] is reported as “inactive”.
In the case of `C=C1C(=O)O[C@H](CCC)[C@H]1C(=O)O`, the Potency [1] is reported as “inactive” and the Potency [2] is reported as “inactive”.
